According to PubChem BioAssay (NCI):
Values joined by “and” are separate entries in the source; they are usually repeats but may differ in a detail not shown here. Identical values can stand only once. About 79,000 compounds went through this panel and 15% of them were active in at least one assay; those are over-represented in the sample as a whole. The source holds several records for some structures; these can differ, active in one and inactive in another. Active and inactive are the calls of the source. Rule as the data show it: active = growth inhibition above about 70%; inactive = the rest.

Columns and labels:
[1] = NCI Yeast Anticancer Drug Screen. Data for the wt1 strain (AID 149);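 also: 0% = growth of vehicle-treated wt1 cultures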; settings: S. cerevisiae wt1 strain (SPY 50644) growth inhibition, stronger effect = higher value
Outline: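 Growth inhibition read against vehicle controls after compound exposure of the wt1 yeast strain.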

[2] = NCI Yeast Anticancer Drug Screen. Data for the rad50EPP+ strain (AID 151);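 also: 0% = growth of vehicle-treated control cultures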; settings: S. cerevisiae rad50 mutant strain, stronger effect = higher value
Outline: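 In this screen, rad50EPP+ yeast were exposed to compounds. Growth inhibition was scored against vehicle-treated controls.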

[3] = NCI Yeast Anticancer Drug Screen. Data for the mgt1 strain (AID 153); settings: S. cerevisiae mgt1 mutant growth inhibition, stronger effect = higher value
Outline: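 mgt1 strain exposed; growth vs vehicle control recorded as inhibition.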

[4] = NCI Yeast Anticancer Drug Screen. Data for the rad50 strain (AID 155);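 also: 0% = growth of vehicle-only cultures of the same strain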; settings: S. cerevisiae rad50 strain growth inhibition, stronger effect = higher value
Outline: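 Readout: growth inhibition relative to vehicle-treated cultures. Compound exposure was carried out in a genetically defined yeast strain deficient in DNA damage repair.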

[5] = NCI Yeast Anticancer Drug Screen. Data for the mec2-1 strain (AID 157); settings: S. cerevisiae mec2-1 strain, stronger effect = higher value
Outline: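 Vehicle-treated cultures served as reference for growth inhibition of compound-exposed mec2-1 yeast.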

[6] = NCI Yeast Anticancer Drug Screen. Data for the rad14 strain (AID 159);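 also: 0% = growth of vehicle-treated control cultures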; settings: S. cerevisiae rad14 strain growth inhibition, stronger effect = higher value
Outline: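 Growth inhibition vs vehicle controls; genetically altered yeast strain (DNA damage repair defect) treated with test compounds.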

[7] = NCI Yeast Anticancer Drug Screen. Data for the sgs1 mgt1 strain (AID 161);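 also: 0% = growth of cultures given vehicle only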; settings: S. cerevisiae sgs1 mgt1 strain, stronger effect = higher value
Outline: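 Genetically altered yeast, compound exposure, growth inhibition relative to vehicle.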

[8] = NCI Yeast Anticancer Drug Screen. Data for the CLN2oe strain (AID 163);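 also: 0% = growth of vehicle-only control cultures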; settings: S. cerevisiae CLN2oe strain, stronger effect = higher value
Outline: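 Inhibition relative to vehicle-treated yeast is reported. Cells: strain with genetic alteration in cell-cycle control, grown with compound.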

[9] = NCI Yeast Anticancer Drug Screen. Data for the cln2 rad14 strain (AID 165);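 also: 0% = growth equal to vehicle treated cultures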; settings: S. cerevisiae cln2 rad14 strain, stronger effect = higher value
Outline: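 Each compound was tested on cln2 rad14 yeast. Inhibition of growth was calculated against vehicle-exposed controls.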

[10] = NCI Yeast Anticancer Drug Screen. Data for the bub3 strain (AID 167); settings: S. cerevisiae bub3 mutant strain, stronger effect = higher value
Outline: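 Readout: yeast growth inhibition, expressed relative to vehicle-only wells. The test organism is a mutant strain from a panel with lesions in DNA repair or checkpoint genes.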

[11] = NCI Yeast Anticancer Drug Screen. Data for the wt2 strain (AID 169);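 also: 0% = growth of vehicle-treated yeast cultures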; settings: S. cerevisiae wt2 strain growth inhibition, stronger effect = higher value
Outline: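 Inhibition of yeast growth was determined after compound treatment, normalised to controls receiving only vehicle.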

[12] = NCI Yeast Anticancer Drug Screen. Data for the mlh1 strain (AID 171);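 also: 0% = growth of vehicle-treated control cultures of the same strain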; settings: S. cerevisiae mlh1 strain growth inhibition, stronger effect = higher value
Outline: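 Vehicle-normalised growth inhibition of a repair- or checkpoint-altered yeast strain following compound treatment.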

[13] = NCI Yeast Anticancer Drug Screen. Data for the sgs1 strain (AID 173);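 also: 0% = growth of vehicle-only control cultures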; settings: S. cerevisiae sgs1 mutant, stronger effect = higher value
Outline: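 Screen format: yeast with repair or checkpoint alterations, compound exposure, growth read relative to vehicle.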

[14] = NCI Yeast Anticancer Drug Screen. Data for the mlh1 rad18 strain (AID 175); settings: S. cerevisiae mlh1 rad18 strain growth inhibition, stronger effect = higher value
Outline: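 Vehicle-treated cultures served as the reference for growth inhibition in a yeast strain carrying DNA damage repair alterations exposed to each compound.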

[15] = NCI Yeast Anticancer Drug Screen. Data for the rad18 strain (AID 177); settings: S. cerevisiae rad18 mutant growth inhibition, stronger effect = higher value
Outline: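 Test articles were incubated with altered yeast defective in DNA damage repair. Results are given as inhibition of growth versus vehicle.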

[16] = at 5.0 µM (retest, dose inferred, filed as 0.5)
[17] = at 50.0 µM (retest, dose inferred, filed as 5.0)

Measured: growth inhibition

c1cc2c(cc1C1OC[C@H]3[C@@H](c4ccc5c(c4)OCO5)OC[C@@H]13)OCO2 (stereo partly specified)
active: [10]; [16] 70% | [10]; [17] 83% | [10]; at 50.0 µM 75.8%
inactive: [1]; at 1.2 µM -1% | [1]; at 3.7 µM -6% | [1]; at 11.0 µM 1% | [1]; at 33.0 µM -20% | [1]; at 100.0 µM -8% | [2]; at 1.2 µM -7% | [2]; at 3.7 µM -16% | [2]; at 11.0 µM 3% | [2]; at 33.0 µM 16% | [2]; at 100.0 µM 2% | [3]; at 1.2 µM -4% | [3]; at 3.7 µM -9% | [3]; at 11.0 µM -2% | [3]; at 33.0 µM -5% | [3]; at 100.0 µM -5% | [4]; at 1.2 µM -16% | [4]; at 3.7 µM -19% | [4]; [16] 2% | [4]; at 11.0 µM -16% | [4]; at 33.0 µM -22% | [4]; [17] 3% | [4]; at 50.0 µM 15.3% | [4]; at 100.0 µM 8% | [5]; at 1.2 µM -2% | [5]; at 3.7 µM -4% | [5]; [16] 2% | [5]; at 11.0 µM -4% | [5]; at 33.0 µM -5% | [5]; [17] 8% | [5]; at 50.0 µM -0.6% | [5]; at 100.0 µM -1% | [6]; at 1.2 µM 1% | [6]; at 3.7 µM 6% | [6]; at 11.0 µM 17% | [6]; at 33.0 µM 26% | [6]; at 100.0 µM 28% | [7]; [16] 7% | [7]; [17] 20% | [7]; at 50.0 µM 60% | [8]; at 1.2 µM -7% | [8]; at 3.7 µM -9% | [8]; at 11.0 µM -10% | [8]; at 33.0 µM -9% | [8]; at 100.0 µM -7% | [9]; [16] -2% | [9]; [17] -8% | [9]; at 50.0 µM 10.8% | [10]; at 1.2 µM 14% | [10]; at 3.7 µM 26% | [10]; at 11.0 µM 37% | [10]; at 33.0 µM 46% | [10]; at 100.0 µM 39% | [11]; at 1.2 µM -1% | [11]; at 3.7 µM 2% | [11]; at 11.0 µM 7% | [11]; at 33.0 µM 24% | [11]; at 100.0 µM 12% | [12]; at 1.2 µM -16% | [12]; at 3.7 µM -8% | [12]; at 11.0 µM -8% | [12]; at 33.0 µM -8% | [12]; at 100.0 µM -6% | [13]; at 1.2 µM -16% | [13]; at 3.7 µM -11% | [13]; at 11.0 µM 3% | [13]; at 33.0 µM 9% | [13]; at 100.0 µM 15% | [14]; [16] 7% | [14]; [17] 17% | [14]; at 50.0 µM 27.6% | [15]; at 1.2 µM -10% | [15]; at 3.7 µM -6% | [15]; at 11.0 µM -4% | [15]; at 33.0 µM -8% | [15]; at 100.0 µM -11%

BrCC[N+]12CC[N+](CCBr)(CC1)C2
inactive: [1]; at 1.2 µM 1% | [1]; at 3.7 µM 6% | [1]; at 11.0 µM 14% | [2]; at 1.2 µM 9% | [2]; at 3.7 µM 14% | [2]; at 11.0 µM 12% | [3]; at 1.2 µM 12% | [3]; at 3.7 µM -2% | [3]; at 11.0 µM 42% | [4]; at 1.2 µM 14% | [4]; at 3.7 µM 20% | [4]; [16] 40% and 27% | [4]; at 11.0 µM 55% | [5]; at 1.2 µM -4% | [5]; at 3.7 µM 5% | [5]; [16] 43% and 1% | [5]; at 11.0 µM 29% | [6]; at 1.2 µM -13% | [6]; at 3.7 µM -16% | [6]; at 11.0 µM 56% | [7]; [16] 46% and -15% | [8]; at 1.2 µM 1% | [8]; at 3.7 µM -9% | [8]; at 11.0 µM 2% | [9]; [16] 35% and 23% | [10]; at 1.2 µM -5% | [10]; at 3.7 µM -1% | [10]; [16] 34% and -12% | [10]; at 11.0 µM 36% | [11]; at 1.2 µM -33% | [11]; at 3.7 µM -18% | [11]; at 11.0 µM 4% | [12]; at 1.2 µM 12% | [12]; at 3.7 µM -2% | [12]; at 11.0 µM 42% | [13]; at 1.2 µM -17% | [13]; at 3.7 µM 15% | [13]; at 11.0 µM 5% | [14]; [16] 64% and 42% | [15]; at 1.2 µM 10% | [15]; at 3.7 µM 25% | [15]; at 11.0 µM 53%
active: [1]; at 33.0 µM 82% | [1]; at 100.0 µM 94% | [2]; at 33.0 µM 81% | [2]; at 100.0 µM 92% | [3]; at 33.0 µM 88% | [3]; at 100.0 µM 96% | [4]; at 33.0 µM 87% | [4]; [17] 94% and 89% | [4]; at 50.0 µM 86.7% and 86.5% | [4]; at 100.0 µM 93% | [5]; at 33.0 µM 87% | [5]; [17] 98% and 94% | [5]; at 50.0 µM 92.2% and 89.9% | [5]; at 100.0 µM 95% | [6]; at 33.0 µM 93% | [6]; at 100.0 µM 94% | [7]; [17] 90% and 93% | [7]; at 50.0 µM 89.2% | [8]; at 33.0 µM 78% | [8]; at 100.0 µM 89% | [9]; at 50.0 µM 84.9% and 85.5% | [10]; at 33.0 µM 89% | [10]; [17] 92% and 95% | [10]; at 50.0 µM 86.7% and 87% | [10]; at 100.0 µM 95% | [11]; at 33.0 µM 86% | [11]; at 100.0 µM 95% | [12]; at 33.0 µM 88% | [12]; at 100.0 µM 96% | [13]; at 33.0 µM 77% | [13]; at 100.0 µM 89% | [14]; [17] 95% and 90% | [14]; at 50.0 µM 90.6% and 86.9% | [15]; at 33.0 µM 89% | [15]; at 100.0 µM 95%
92% (active) and 65% (inactive): [9]; [17]
